The results in this text go back to PubChem BioAssay.

The nature of assay [1]: liver-stage malaria parasite load reduction – cell-based, known kinase inhibitor set, luminescence, hepatoma host viability (AID 624392).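 Further: infected cells incubated roughly two days before readout.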 The conditions noted are these: Plasmodium liver stage in hepatoma cells, luciferase luminescence, concentration not given here; liver cell % of control: measured here: host liver cell viability; parasite % of control: stronger effect = lower value.

Assay [2] can be described thus: altered dexamethasone sensitivity, NF-kB reporter, cell-based, luciferase, IL-1B stimulus (AID 624486).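 On percent of negative control (+Dex): 100% = mean signal of vehicle control wells on the plate.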 The conditions noted are these: IL-1B + dexamethasone, luminescence; percent of negative control (+Dex): actives lie on both sides, concentration not given here; z-score: measured here: IL-1B alone, no Dex.
Assay [3] can be described thus: C. elegans survival during P. aeruginosa infection – whole organism (AID 651566).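 Further: tested at 14 µM; sign flipped so higher z means a lower ratio.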 To be noted: C. elegans killed by P. aeruginosa, survival ratio.
The nature of assay [4]: pro-inflammatory signaling induction in mouse macrophages – cell-based, murine, luminescence (AID 652131). To be noted: murine macrophage pro-inflammatory reporter, stronger effect = higher value.
Assay [5] has as its target Cellular tumor antigen p53 (Homo sapiens) (UniProt P04637). Put plainly: GFP-p53 level modulators in HPV16+ cells – imaging, known kinase inhibitor set, EGFP/DsRed ratio (AID 1053116).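 Further: cells exposed to compounds for 24 h at 37 °C before reading.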 The conditions noted are these: GFP-p53 stability, stronger effect = higher value; EGFP object count: measured here: GFP-p53 positive objects count.
A short description of assay [6]: inducers of IRF3 signaling, differentiated THP-1 – cell-based, PMA-stimulated THP-1, luminescence (AID 1053176). To be noted: PMA-differentiated THP-1, IRF3 reporter luminescence; stronger effect = higher value.
Assay [7] is described as follows: MELAS cybrid and Rieske KO viability enhancers – cell-based, MELAS cybrids, Rieske KO mouse fibroblasts, CellTiter-Glo, primary screen (AID 1508586;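 active means mean z-score across replicates of 1.96 or higher in either the MELAS or the Rieske mutant cell line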;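 further: z relative to plate mean and SD of compound and empty wells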). To be noted: low glucose.
A short description of assay [8]: viability loss in pontine glioma line – cell-based, JHH-DIPG-1, MIPE4.0, CellTiter-Glo, qHTS, dose response (AID 1347062; cut-off not given, nearly all actives have AC50 up to about 27 µM;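 further: cells exposed to compound for two days before readout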). To be noted: JHH-DIPG-1 viability, CellTiter-Glo ATP luminescence.
Assay [9] in a line: viability loss in pontine glioma line – cell-based, SU-DIPG-IV, MIPE4.0, CellTiter-Glo, qHTS, dose response (AID 1347063; cut-off not given, nearly all actives have AC50 up to about 30 µM;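 further: compound exposure lasted 48 hours before the viability readout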). The conditions noted are these: CellTiter-Glo ATP luminescence.
A short description of assay [10]: viability loss in pontine glioma line – cell-based, SU-DIPG-XXV, MIPE5.0, CellTiter-Glo, qHTS, dose response (AID 1347065; cut-off not given, nearly all actives have AC50 up to about 26 µM;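 further: cells exposed to compound for 48 hours before ATP readout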). The conditions noted are these: CellTiter-Glo ATP luminescence.
Assay [11] is described as follows: growth inhibition of DIPG cells – cell-based, MIPE4.0 library, CellTiter-Glo luminescence, qHTS (AID 1347066; cut-off not given, nearly all actives have AC50 up to about 30 µM;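 further: cells exposed to compound for 48 hours before readout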). To be noted: SU-DIPG-VI viability, CellTiter-Glo ATP luminescence.
A short description of assay [12]: JHH-DIPG-1 glioma cell viability, MIPE5.0 library, CellTiter-Glo luminescence, qHTS (AID 1347067; cut-off not given, nearly all actives have AC50 up to about 26 µM;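 further: cells exposed to compound for 48 hours before readout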). To be noted: JHH-DIPG-1 glioma viability, CellTiter-Glo ATP luminescence.
Assay [13] in a line: growth inhibition of DIPG cells – cell-based, MIPE5.0 library, qHTS (AID 1347068; cut-off not given, nearly all actives have IC50 up to about 30 µM). The conditions noted are these: SU-DIPG-XXV viability.
The mark [14] stands for this setting: MELAS cybrid survival, CellTiter-Glo 48 h, stronger effect = higher value.
The mark [15] stands for this setting: Rieske KO mouse fibroblast survival, CellTiter-Glo 72 h.

Structures are written as SMILES. Records with an inconclusive call do not appear. The source made the active and inactive calls. Unless noted, how the calls were made is not given here.

Sequence of Cellular tumor antigen p53 (Homo sapiens) (P04637 whole entry, looked up): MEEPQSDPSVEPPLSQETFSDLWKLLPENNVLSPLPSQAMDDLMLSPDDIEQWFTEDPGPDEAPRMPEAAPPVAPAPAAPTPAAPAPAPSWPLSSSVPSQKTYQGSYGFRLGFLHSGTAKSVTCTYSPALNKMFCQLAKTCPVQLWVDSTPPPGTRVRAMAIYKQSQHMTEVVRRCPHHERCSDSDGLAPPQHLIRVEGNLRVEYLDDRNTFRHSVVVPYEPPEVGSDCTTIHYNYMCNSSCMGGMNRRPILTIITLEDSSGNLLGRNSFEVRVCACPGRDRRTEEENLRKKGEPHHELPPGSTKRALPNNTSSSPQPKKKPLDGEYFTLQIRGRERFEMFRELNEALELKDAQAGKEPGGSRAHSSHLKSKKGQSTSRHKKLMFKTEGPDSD

`CC1=C(C(=O)Nc2ccc3[nH]ncc3c2)C(c2ccc(F)cc2)NC(=O)N1` (stereo unspecified): the liver cell % of control in assay [1] was 105%. The parasite % of control in assay [1] was 158% (inactive). For the same compound, the percent of negative control (+Dex) in assay [2] is 100% (inactive). Besides, the z-score in [2] is 0.22; in assay [3], 0.64 (inactive); in assay [4], -0.296 (inactive); in assay [7] (setting [14]) it was 0.62 (inactive); in assay [7] (setting [15]), -0.219. The EGFP object count in [5] turned out to be 3.5. Moreover, in assay [5], the EGFP/DsRed ratio is 0.352 (inactive). Besides, the fraction signal in [6] was 0.0035 (inactive).

`Cc1ccc(C(=O)NC(C)C)cc1-c1ccc(C(=O)NCC2CC2)cc1` gave a liver cell % of control in [1] of 90%. For the same compound, the parasite % of control in [1] was 124% (inactive). Moreover, the percent of negative control (+Dex) in assay [2] was 94.5% (inactive). Further, the z-score in assay [2] is 1.18; in [3], 0.505 (inactive); in [4], 0.198 (inactive); in [7] (setting [14]), 0.0329 (inactive); in assay [7] (setting [15]) it was 0.189. For the same compound, the EGFP object count in [5] amounted to 3. In assay [5], the EGFP/DsRed ratio is 0.0297 (inactive). Besides, the fraction signal in [6] is -0.008 (inactive).

On to `FC(F)(F)CNc1nccc(-c2cnn3ncccc23)n1`, for which the liver cell % of control in assay [1] was 95.3%. Besides, the parasite % of control in assay [1] was 264% (inactive). Moreover, the percent of negative control (+Dex) in [2] is 33.5% (active). Further, the z-score was -6.74 in assay [2]; -1.18 (inactive) in assay [3]; -1.22 (inactive) in [4]; 0.365 (inactive) in assay [7] (setting [14]); -0.533 in assay [7] (setting [15]). Further, the EGFP object count in assay [5] came out at 2. In assay [5], the EGFP/DsRed ratio is 0.0558 (inactive). For the same compound, in assay [6], the fraction signal was -0.0105 (inactive).

The compound `CC(C)=Cc1cccc2[nH]c(O)c(N=Nc3ccc(S(N)(=O)=O)cc3)c12` registered a liver cell % of control in assay [1] of 77.9%. Besides, the parasite % of control in [1] was 247% (inactive). For the same compound, in [2], the percent of negative control (+Dex) was 109% (inactive). Moreover, the z-score is 1.89 in [2]; -0.155 (inactive) in [3]; 0.183 (inactive) in assay [4]; 0.633 (inactive) in [7] (setting [14]); 0.0676 in assay [7] (setting [15]). Besides, the EGFP object count in assay [5] was determined as 21.5. For the same compound, the EGFP/DsRed ratio in [5] is 0.593 (inactive). In addition, the fraction signal in assay [6] is 0 (inactive).

Turning to `Cn1cc(C2=C(c3c4n(c5ccccc35)CCC(CN)C4)C(=O)NC2=O)c2ccccc21` (stereo unspecified), the liver cell % of control in assay [1] stood at 84.3%. Besides, the parasite % of control in assay [1] was 50.7% (inactive). The percent of negative control (+Dex) in assay [2] was 89.5% (inactive). The z-score in assay [2] is -0.37. Also, in assay [5], the EGFP object count is 2. Besides, the EGFP/DsRed ratio in assay [5] was 0.0193 (inactive). The fraction signal in assay [6] is -0.001 (inactive). For the same compound, the AC50 in [8] is 13.2 µM (active); in [9] it was 18.7 µM (active); in assay [11], 23.5 µM (active). Further, the compound was called inactive in assay [10], in assay [12] and in [13].

Take `COc1cccc(-n2ncc3c(N/N=C/c4ccc(F)cc4)ncnc32)c1`: the liver cell % of control in assay [1] was found to be 104%. The parasite % of control in [1] is 96.2% (inactive). The percent of negative control (+Dex) in [2] was 93.5% (inactive). Also, the z-score in [2] is 0.76; in assay [3], -1.12 (inactive); in assay [4], -0.343 (inactive); in assay [7] (setting [14]), 1.48 (inactive); in assay [7] (setting [15]), -0.0554. The EGFP object count in assay [5] came out at 9. In addition, the EGFP/DsRed ratio in assay [5] was 0.197 (inactive). The fraction signal in assay [6] is -0.0025 (inactive).

Turning to `COC(=O)Nc1nc2ccc(Oc3ccc(NC(=O)Nc4cccc(Br)c4)cc3)cc2[nH]1`, the liver cell % of control in assay [1] came to 77.3%. Besides, the parasite % of control in assay [1] was 247% (inactive). Also, the percent of negative control (+Dex) in assay [2] is 104% (inactive). For the same compound, the z-score was 0.65 in assay [2]; -0.435 (inactive) in [3]; 0.412 (inactive) in assay [4]; 0.278 (inactive) in assay [7] (setting [14]); -0.0385 in assay [7] (setting [15]). For the same compound, in assay [5], the EGFP object count came out at 6.5. Further, the EGFP/DsRed ratio in assay [5] was 0.0884 (inactive). In assay [6], the fraction signal is -0.001 (inactive).

As for `COC(=O)Nc1nc2ccc(Oc3ccc(NC(=O)Nc4cc(C(F)(F)F)ccc4F)cc3)cc2s1`, in assay [1], the liver cell % of control is 100%. In addition, in assay [1], the parasite % of control is 360% (inactive). Also, the percent of negative control (+Dex) in assay [2] was 120% (inactive). Besides, the z-score in assay [2] was -1.24; in assay [3], -0.21 (inactive); in assay [4], -0.073 (inactive); in [7] (setting [14]), -0.628 (inactive); in [7] (setting [15]), -0.719. Further, the EGFP object count in [5] is 18.5. In addition, the EGFP/DsRed ratio in assay [5] is 0.414 (inactive). The fraction signal in assay [6] was 0 (inactive).

Compound `Cc1ccc(Nc2ccnc(Nc3cccc(C(N)=O)c3)n2)cc1O` returned a liver cell % of control in [1] of 103%. Besides, the parasite % of control in assay [1] was 259% (inactive). Also, in assay [2], the percent of negative control (+Dex) was 106% (inactive). Further, the z-score is 1.52 in assay [2]; -0.32 (inactive) in [3]; -1.32 (inactive) in [4]; -0.195 (inactive) in assay [7] (setting [14]); 0.472 in assay [7] (setting [15]). Moreover, the EGFP object count in assay [5] was 3. In addition, in assay [5], the EGFP/DsRed ratio was 0.0254 (inactive). The fraction signal in assay [6] was -0.008 (inactive).

`N#Cc1cccc(Nc2nccc(-c3cnn4ncccc34)n2)c1` showed a liver cell % of control in assay [1] of 128%. The parasite % of control in assay [1] is 19.1% (inactive). Also, the percent of negative control (+Dex) in assay [2] is 2% (active). Further, the z-score in assay [2] was -9.25; in assay [3] it was 0.415 (inactive); in [4], -1.79 (inactive); in assay [7] (setting [14]), 0.321 (inactive); in assay [7] (setting [15]) it was 1.44. Besides, in assay [5], the EGFP object count is 1. Further, the EGFP/DsRed ratio in [5] was 0.00226 (inactive). In addition, in assay [6], the fraction signal is -0.013 (inactive).

The compound `O=C1Nc2ccc(I)cc2/C1=C\c1cc(Br)c(O)c(Br)c1` showed a liver cell % of control in [1] of 86.2%. The parasite % of control in assay [1] is 77.5% (inactive). Moreover, in [2], the percent of negative control (+Dex) is 92% (inactive). The z-score in assay [2] is -0.355; in assay [3] it was 1.3 (inactive); in assay [4], 0.587 (inactive); in assay [7] (setting [14]), 0.405 (inactive); in assay [7] (setting [15]) it was -0.253. For the same compound, the EGFP object count in assay [5] was determined as 1. The EGFP/DsRed ratio in assay [5] is 0.0402 (inactive). Besides, in assay [6], the fraction signal is -0.0105 (inactive).

In [1], `C[C@@H](Oc1cc(-n2cnc3ccc(OCC4CCN(C)CC4)cc32)sc1C(N)=O)c1ccccc1C(F)(F)F` had a liver cell % of control of 80.7%. Moreover, the parasite % of control in assay [1] is 130% (inactive). For the same compound, the percent of negative control (+Dex) in assay [2] was 98.5% (inactive). The z-score in [2] is -0.76; in assay [3], -1.17 (inactive); in assay [4] it was -2 (inactive); in assay [7] (setting [14]) it was 0.571 (inactive); in [7] (setting [15]), 0.279. Moreover, in [5], the EGFP object count was 12. Also, the EGFP/DsRed ratio in assay [5] was 0.346 (inactive). For the same compound, in assay [6], the fraction signal was -0.0025 (inactive).

`Fc1ccc(-c2nn3ncccc3c2-c2ccnc(Nc3ccc4c(c3)OCCO4)n2)cc1`: the liver cell % of control in assay [1] worked out at 90.5%. The parasite % of control in assay [1] is 13.9% (inactive). Moreover, the percent of negative control (+Dex) in [2] is 100% (inactive). For the same compound, the z-score in assay [2] is -1.27; in assay [3] it was -0.41 (inactive); in assay [4] it was -0.769 (inactive); in assay [7] (setting [14]), -0.754 (inactive); in [7] (setting [15]), -0.424. In addition, the EGFP object count in [5] turned out to be 3. The EGFP/DsRed ratio in assay [5] is 0.08 (inactive). For the same compound, the fraction signal in assay [6] is -0.003 (inactive).

In [1], `CS(=O)(=O)Nc1cccc(-c2ccc3c(NC(=O)C4CC4)n[nH]c3c2)c1` had a liver cell % of control of 89.6%. Further, the parasite % of control in [1] is 233% (inactive). Also, in [2], the percent of negative control (+Dex) is 96% (inactive). Moreover, the z-score in [2] was 0.535; in [3], 0.185 (inactive); in assay [4] it was -0.214 (inactive); in [7] (setting [14]), -0.446 (inactive); in assay [7] (setting [15]) it was -0.47. The EGFP object count in assay [5] came to 7. Besides, in assay [5], the EGFP/DsRed ratio was 0.137 (inactive). Further, the fraction signal in assay [6] was -0.0065 (inactive).
